# Results from paper PMC11062922 (Nature Chemical Biology, 2023).
# Like-named read-outs stand apart in the source and are kept apart here.
# Tests used:
# Conditions in all cases: read-out: apparent Kd, n = 1
# [1] = tested on: ACVR1
# [2] = tested on: CDK6
# [3] = tested on: CLK1
# [4] = compound concentrations:100 nM and 1000 nM (sheet 'Lestaurtinib' of Supplementary Table 1),run:Lestaurtinib_02422_R1,Plate:MR006
# [5] = compound concentrations:100 nM and 1000 nM (sheet 'Lestaurtinib' of Supplementary Table 1),run:Lestaurtinib_02443_R3,Plate:MR009
# [6] = compound concentrations:100 nM and 1000 nM (sheet 'Lestaurtinib' of Supplementary Table 1),run:Lestaurtinib_02896_R1,Plate:MR030
# [7] = compound concentrations:100 nM and 1000 nM (sheet 'Lestaurtinib' of Supplementary Table 1),run:Lestaurtinib_02496_R3,Plate:MR013
substance,measurement,setting,value
Lestaurtinib,potency estimated from few doses,"[1]; compound concentrations:100 nM and 1000 nM (sheet 'Lestaurtinib' of Supplementary Table 1),run:Lestaurtinib_02339_R2,Plate:MR001",1510 nM
same,potency estimated from few doses,"[1]; compound concentrations:100 nM and 1000 nM (sheet 'Lestaurtinib' of Supplementary Table 1),run:Lestaurtinib_02407_R1,Plate:MR005",1540 nM
same,potency estimated from few doses,[1]; [4],1350 nM
same,potency estimated from few doses,[1]; [5],946 nM
same,potency estimated from few doses,"[1]; compound concentrations:100 nM and 1000 nM (sheet 'Lestaurtinib' of Supplementary Table 1),run:Lestaurtinib_02473_R3,Plate:MR010",958 nM
same,potency estimated from few doses,"[1]; compound concentrations:100 nM and 1000 nM (sheet 'Lestaurtinib' of Supplementary Table 1),run:Lestaurtinib_02572_R1,Plate:MR015",671 nM
same,potency estimated from few doses,"[1]; compound concentrations:100 nM and 1000 nM (sheet 'Lestaurtinib' of Supplementary Table 1),run:Lestaurtinib_02577_R1,Plate:MR016",1530 nM
same,potency estimated from few doses,"[1]; compound concentrations:100 nM and 1000 nM (sheet 'Lestaurtinib' of Supplementary Table 1),run:Lestaurtinib_02577_R3,Plate:MR016",1360 nM
same,potency estimated from few doses,"[1]; compound concentrations:100 nM and 1000 nM (sheet 'Lestaurtinib' of Supplementary Table 1),run:Lestaurtinib_02584_R3,Plate:MR017",1580 nM
same,potency estimated from few doses,"[1]; compound concentrations:100 nM and 1000 nM (sheet 'Lestaurtinib' of Supplementary Table 1),run:Lestaurtinib_02748_R1,Plate:MR024",1460 nM
same,potency estimated from few doses,"[1]; compound concentrations:100 nM and 1000 nM (sheet 'Lestaurtinib' of Supplementary Table 1),run:Lestaurtinib_02766_R3,Plate:MR027",1420 nM
same,potency estimated from few doses,[1]; [6],1240 nM
same,potency estimated from few doses,"[2]; compound concentrations:100 nM and 1000 nM (sheet 'Lestaurtinib' of Supplementary Table 1),run:Lestaurtinib_02339_R3,Plate:MR001",1400 nM
same,potency estimated from few doses,"[2]; compound concentrations:100 nM and 1000 nM (sheet 'Lestaurtinib' of Supplementary Table 1),run:Lestaurtinib_02367_R1,Plate:MR003",1630 nM
same,potency estimated from few doses,"[2]; compound concentrations:100 nM and 1000 nM (sheet 'Lestaurtinib' of Supplementary Table 1),run:Lestaurtinib_02381_R1,Plate:MR004",1670 nM
same,potency estimated from few doses,"[2]; compound concentrations:100 nM and 1000 nM (sheet 'Lestaurtinib' of Supplementary Table 1),run:Lestaurtinib_02407_R2,Plate:MR005",1670 nM
same,potency estimated from few doses,[2]; [5],2020 nM
same,potency estimated from few doses,[2]; [7],1830 nM
same,potency estimated from few doses,"[2]; compound concentrations:100 nM and 1000 nM (sheet 'Lestaurtinib' of Supplementary Table 1),run:Lestaurtinib_02601_R1,Plate:MR018",1350 nM
same,potency estimated from few doses,"[2]; compound concentrations:100 nM and 1000 nM (sheet 'Lestaurtinib' of Supplementary Table 1),run:Lestaurtinib_02765_R3,Plate:MR026",1590 nM
same,potency estimated from few doses,[2]; [6],1370 nM
same,potency estimated from few doses,"[2]; compound concentrations:100 nM and 1000 nM (sheet 'Lestaurtinib' of Supplementary Table 1),run:Lestaurtinib_03260_R1,Plate:MR033",914 nM
same,potency estimated from few doses,"[2]; compound concentrations:100 nM and 1000 nM (sheet 'Lestaurtinib' of Supplementary Table 1),run:Lestaurtinib_03260_R3,Plate:MR033",157 nM
same,potency estimated from few doses,"[3]; compound concentrations:100 nM and 1000 nM (sheet 'Lestaurtinib' of Supplementary Table 1),run:Lestaurtinib_02364_R1,Plate:MR002",130 nM
same,potency estimated from few doses,"[3]; compound concentrations:100 nM and 1000 nM (sheet 'Lestaurtinib' of Supplementary Table 1),run:Lestaurtinib_02364_R3,Plate:MR002",175 nM
same,potency estimated from few doses,"[3]; compound concentrations:100 nM and 1000 nM (sheet 'Lestaurtinib' of Supplementary Table 1),run:Lestaurtinib_02367_R2,Plate:MR003",153 nM
same,potency estimated from few doses,"[3]; compound concentrations:100 nM and 1000 nM (sheet 'Lestaurtinib' of Supplementary Table 1),run:Lestaurtinib_02367_R3,Plate:MR003",240 nM
same,potency estimated from few doses,"[3]; compound concentrations:100 nM and 1000 nM (sheet 'Lestaurtinib' of Supplementary Table 1),run:Lestaurtinib_02407_R3,Plate:MR005",176 nM
same,potency estimated from few doses,[3]; [4],88.2 nM
same,potency estimated from few doses,"[3]; compound concentrations:100 nM and 1000 nM (sheet 'Lestaurtinib' of Supplementary Table 1),run:Lestaurtinib_02422_R2,Plate:MR006",4.49 nM
same,potency estimated from few doses,"[3]; compound concentrations:100 nM and 1000 nM (sheet 'Lestaurtinib' of Supplementary Table 1),run:Lestaurtinib_02422_R3,Plate:MR006",115 nM
same,potency estimated from few doses,"[3]; compound concentrations:100 nM and 1000 nM (sheet 'Lestaurtinib' of Supplementary Table 1),run:Lestaurtinib_02437_R1,Plate:MR007",132 nM
same,potency estimated from few doses,"[3]; compound concentrations:100 nM and 1000 nM (sheet 'Lestaurtinib' of Supplementary Table 1),run:Lestaurtinib_02437_R2,Plate:MR007",160 nM
same,potency estimated from few doses,"[3]; compound concentrations:100 nM and 1000 nM (sheet 'Lestaurtinib' of Supplementary Table 1),run:Lestaurtinib_02438_R3,Plate:MR008",124 nM
same,potency estimated from few doses,"[3]; compound concentrations:100 nM and 1000 nM (sheet 'Lestaurtinib' of Supplementary Table 1),run:Lestaurtinib_02443_R1,Plate:MR009",154 nM
same,potency estimated from few doses,"[3]; compound concentrations:100 nM and 1000 nM (sheet 'Lestaurtinib' of Supplementary Table 1),run:Lestaurtinib_02443_R2,Plate:MR009",115 nM
same,potency estimated from few doses,[3]; [5],133 nM
same,potency estimated from few doses,"[3]; compound concentrations:100 nM and 1000 nM (sheet 'Lestaurtinib' of Supplementary Table 1),run:Lestaurtinib_02473_R1,Plate:MR010",93.7 nM
same,potency estimated from few doses,"[3]; compound concentrations:100 nM and 1000 nM (sheet 'Lestaurtinib' of Supplementary Table 1),run:Lestaurtinib_02473_R2,Plate:MR010",131 nM
same,potency estimated from few doses,"[3]; compound concentrations:100 nM and 1000 nM (sheet 'Lestaurtinib' of Supplementary Table 1),run:Lestaurtinib_02482_R3,Plate:MR011",170 nM
same,potency estimated from few doses,"[3]; compound concentrations:100 nM and 1000 nM (sheet 'Lestaurtinib' of Supplementary Table 1),run:Lestaurtinib_02487_R2,Plate:MR012",196 nM
same,potency estimated from few doses,[3]; [7],84.6 nM
same,potency estimated from few doses,"[3]; compound concentrations:100 nM and 1000 nM (sheet 'Lestaurtinib' of Supplementary Table 1),run:Lestaurtinib_02566_R1,Plate:MR014",131 nM
same,potency estimated from few doses,"[3]; compound concentrations:100 nM and 1000 nM (sheet 'Lestaurtinib' of Supplementary Table 1),run:Lestaurtinib_02566_R3,Plate:MR014",151 nM
